Assay results published in the supplement of paper PMC6555819.

System: RARg:RXRa (NR concentration 270 nM, RXRa partner concentration 90 nM)
Test: PBM binding z-score (relative to random genomic background probes); higher = stronger binding; sequences stand for … in GC…GCGATTGACAGCGTAGAATGAAGG
Summary of the method: (§1)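 The probes on custom Agilent 4×180K protein-binding microarrays were double-stranded, with 34-nt variable regions bearing direct-repeat seeds, single-nucleotide variants, half-site ablations and random human genomic background sequences. Incubation lasted 1 h with ligand-free nuclear receptor dimers in PBS pH 7.4, 2% milk, 0.02% Triton X-100, 1 mM DTT, 0.2 mg/mL BSA and 0.4 mg/ml salmon testes DNA. Antibodies against each partner (one per run) detected bound dimers, and fluorescence scans were regression-normalized. Binding z-scores take the random background probes as reference.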

Row | Sequence | PBM binding z-score
1 | AGAACGAGGGCACGCAGAGTTGATAGCAGAGTAG | 2.85
2 | GCTGCTAGGTGAGGTTGGTCAGCTAACGGGTACG | -0.285
3 | GCAGACAGGTGAAACCCAGGTAACTCAGGGTGGC | 0.543
4 | TGAATGCGGTTATAAGATCAGGGAACGTTGCAAA | 0.175
5 | ACTAGTTGGTCAGCTGAGGTCACAGACAATTCGG | 4.16
6 | TCTCGGAGGACACGAAAGGTCAGAGCCCGACATC | 4.91
7 | GTACCGAGGTGAATAGGTCGTTGATGAGTAGGCG | 2.95
8 | CGTCCAAGGTCTTAGGAGGTCAGTGAAGACAGAT | 2.51
9 | GGAACGAGGACATTCGAGTTGATAGCATGGCGAT | 0.285
10 | ACCGAAAGGTCGTGAGGTGAGTATACAGAAAGGC | 4.64
11 | CGTCCAAGGTCAATGCTAGTTCAGTGAAAGCATT | 6.18
12 | ATCGAAAGGTCGAGGTGAGTATGGAGAAAGGGAA | 4.21
13 | TCAGACAGGTGAAGATAACTCAGGTACGCAGTCG | 0.712
14 | CCTACTGGGCCATCAGGTCATTAATATCAACGTT | 1.64
15 | CAAACTAGCTCAAGAGGTCAAAGTCCGCTTCCCG | 4.96
16 | TCATATAGGTAAATGCTAGGTGTAAGTCCGATCT | 0.43
17 | TGAACGAGGTTATAAGATCAGGGAACGTTGCAAA | 1.53
18 | CCTACTGGGCCAAAGGTAATTGATTCCAATGCTC | 0.0107

System: RARg homodimer (NR concentration 270 nM)
Test: as above
Summary of the method: as §1

Row | Sequence | PBM binding z-score
19 | AGAACGAGGGCAAAGAGTTGATAGCACGGGTGGC | 1.69
20 | CAAACTAGGTCACGAAAGGTCTAAGTCGAATGAC | 5.84
21 | GATACAGGGTCAGCTAGCGGCCAGAGTATGGAAA | 4.62
22 | TCTTCTAGATCAACAGGAGGTTAAGAAAGATCGA | 0.501
23 | TCTCGGAGGACACGAAAGGTCACAGCTCGACATC | 6.17
24 | ACTATTAGTTGACTTACGGCAACCGATACGACGC | 0.668
25 | TCTATTTGGTCACGGAGGTCACACACGACGGGTA | 5.19
26 | TCTCGGAGGACACGACAGGTCAGAGCTCGACATC | 3.16
27 | TGAAAGAGGTTAAAGATCAGGGAACGTGGCGTCG | 1.68
28 | CAAACTAGGTTAAGGTCAAAGTCGGTTTGTGCCA | 4.99
29 | AATACAGGGTCATCGTAGGCGAGAGTACGCACAG | 4.77
30 | CTCGAAAGGTCGGGCTCAGGTGAGTATACCAAAC | 3.19
31 | ATCGAAAGGTCGACGAGGCGAGTATACACCGTTT | 3.74
32 | CCGACTGGGGCATAAGGTTTCCATAAGCCAGCCC | -0.139
33 | CCTAGCAGGCCAGGGTTACTCAAGCATTTCGCTT | -0.141
34 | TTACCCAGGTGAAAGGTCGTTGATGCACGCCTTG | 1.53
35 | CGTACTAGGTCAAGGACAGTGAATCTCCGCACGC | 4.64
36 | ACTAGCAGGCCAAGTGTGGGTCACTCAAACAAAG | 1.51
37 | CCAGACAGGTGAAAGATAACTCAGTCTGGTACGC | 0.6
38 | CCTGTTAGGTCAATGGTCAGCTAAAGCAGCTCGC | 4.93

Row | Sequence | PBM binding z-score
39 | AGTCAAAGTTCAGGACGTGGTAACGTAAAGCACG | 4.85
40 | CGTCCAAGGTCAGAGAGGTCAGAGAATGCCGAGT | 7.09
41 | AGAACGAGGGCACGCAGAGTTGATAGCAGAGTAG | 2.58
42 | GCTGCTAGGTGAGGTTGGTCAGCTAACGGGTACG | -0.239
43 | GCAGACAGGTGAAACCCAGGTAACTCAGGGTGGC | 0.3
44 | TGAATGCGGTTATAAGATCAGGGAACGTTGCAAA | 0.239
45 | ACTAGTTGGTCAGCTGAGGTCACAGACAATTCGG | 3.84
46 | TCTCGGAGGACACGAAAGGTCAGAGCCCGACATC | 5.5
47 | GTACCGAGGTGAATAGGTCGTTGATGAGTAGGCG | 1.64
48 | CGTCCAAGGTCTTAGGAGGTCAGTGAAGACAGAT | 2.68
49 | GGAACGAGGACATTCGAGTTGATAGCATGGCGAT | 0.773
50 | ACCGAAAGGTCGTGAGGTGAGTATACAGAAAGGC | 4.01
51 | CGTCCAAGGTCAATGCTAGTTCAGTGAAAGCATT | 6.17
52 | ATCGAAAGGTCGAGGTGAGTATGGAGAAAGGGAA | 4.51
53 | TCAGACAGGTGAAGATAACTCAGGTACGCAGTCG | 0.748
54 | CCTACTGGGCCATCAGGTCATTAATATCAACGTT | 1.8
55 | CAAACTAGCTCAAGAGGTCAAAGTCCGCTTCCCG | 4.04
56 | TCATATAGGTAAATGCTAGGTGTAAGTCCGATCT | 0.124
57 | TGAACGAGGTTATAAGATCAGGGAACGTTGCAAA | 1.1
58 | CCTACTGGGCCAAAGGTAATTGATTCCAATGCTC | 0.0633

System: RXRa DBDmut IVT, anti-RXR (DBD mutation: RXRa K156A/R161A, NR concentration 90 nM)
Test: as above
Summary of the method: as §1

Row | Sequence | PBM binding z-score
59 | AGAACGAGGGCAAAGAGTTGATAGCACGGGTGGC | 2.57
60 | CAAACTAGGTCACGAAAGGTCTAAGTCGAATGAC | 1.6
61 | GATACAGGGTCAGCTAGCGGCCAGAGTATGGAAA | 1.31
62 | TCTTCTAGATCAACAGGAGGTTAAGAAAGATCGA | 0.855
63 | TCTCGGAGGACACGAAAGGTCACAGCTCGACATC | 1.44
64 | ACTATTAGTTGACTTACGGCAACCGATACGACGC | 0.643
65 | TCTATTTGGTCACGGAGGTCACACACGACGGGTA | 1.87
66 | TCTCGGAGGACACGACAGGTCAGAGCTCGACATC | 0.685
67 | TGAAAGAGGTTAAAGATCAGGGAACGTGGCGTCG | 0.56
68 | CAAACTAGGTTAAGGTCAAAGTCGGTTTGTGCCA | 2.74
69 | AATACAGGGTCATCGTAGGCGAGAGTACGCACAG | 3.52
70 | CTCGAAAGGTCGGGCTCAGGTGAGTATACCAAAC | 0.869
71 | ATCGAAAGGTCGACGAGGCGAGTATACACCGTTT | 1.28
72 | CCGACTGGGGCATAAGGTTTCCATAAGCCAGCCC | -0.156
73 | CCTAGCAGGCCAGGGTTACTCAAGCATTTCGCTT | -0.596
74 | TTACCCAGGTGAAAGGTCGTTGATGCACGCCTTG | 0.677
75 | CGTACTAGGTCAAGGACAGTGAATCTCCGCACGC | 1.21
76 | ACTAGCAGGCCAAGTGTGGGTCACTCAAACAAAG | -0.502
77 | CCAGACAGGTGAAAGATAACTCAGTCTGGTACGC | 0.193
78 | CCTGTTAGGTCAATGGTCAGCTAAAGCAGCTCGC | 2.35

Row | Sequence | PBM binding z-score
79 | AGTCAAAGTTCAGGACGTGGTAACGTAAAGCACG | 2.76
80 | CGTCCAAGGTCAGAGAGGTCAGAGAATGCCGAGT | 3.52
81 | AGAACGAGGGCACGCAGAGTTGATAGCAGAGTAG | 2.14
82 | GCTGCTAGGTGAGGTTGGTCAGCTAACGGGTACG | -0.389
83 | GCAGACAGGTGAAACCCAGGTAACTCAGGGTGGC | -0.915
84 | TGAATGCGGTTATAAGATCAGGGAACGTTGCAAA | -0.906
85 | ACTAGTTGGTCAGCTGAGGTCACAGACAATTCGG | 1.15
86 | TCTCGGAGGACACGAAAGGTCAGAGCCCGACATC | 0.988
87 | GTACCGAGGTGAATAGGTCGTTGATGAGTAGGCG | -0.0161
88 | CGTCCAAGGTCTTAGGAGGTCAGTGAAGACAGAT | 0.709
89 | GGAACGAGGACATTCGAGTTGATAGCATGGCGAT | 2.25
90 | ACCGAAAGGTCGTGAGGTGAGTATACAGAAAGGC | 1.74
91 | CGTCCAAGGTCAATGCTAGTTCAGTGAAAGCATT | 3.83
92 | ATCGAAAGGTCGAGGTGAGTATGGAGAAAGGGAA | 0.698
93 | TCAGACAGGTGAAGATAACTCAGGTACGCAGTCG | 1.15
94 | CCTACTGGGCCATCAGGTCATTAATATCAACGTT | 0.551
95 | CAAACTAGCTCAAGAGGTCAAAGTCCGCTTCCCG | 2.4
96 | TCATATAGGTAAATGCTAGGTGTAAGTCCGATCT | 1.47
97 | TGAACGAGGTTATAAGATCAGGGAACGTTGCAAA | 0.444
98 | CCTACTGGGCCAAAGGTAATTGATTCCAATGCTC | -0.288
